Measured values published in the supplement of paper PMC11555231.

Target: PADI4, Q9UM07
Assay: log2 enrichment score relative to parent PADI4_3 peptide (binding to PADI4); higher = tighter binding than parent
Conditions: CaCl2: 10 mM
Experimental: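 Deep mutational scan of the cyclic peptide PADI4_3 (ClAc-D-Tyr1 initiator, thioether-cyclised to Cys12, C-terminal Gly plus HA tag, mRNA-displayed). Positions 2-11 were each randomised by NNK codons; Met was reprogrammed as N-methyl-alanine (MeA). One round of equilibrium panning against bead-immobilised human PADI4 (100 nM, 10 mM CaCl2, RT). Log2 enrichment (bound/input frequency) relative to the parent sequence (0 = parent), mean of three independent selections.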

Chain of PADI4, Q9UM07 (Q9UM07 whole entry): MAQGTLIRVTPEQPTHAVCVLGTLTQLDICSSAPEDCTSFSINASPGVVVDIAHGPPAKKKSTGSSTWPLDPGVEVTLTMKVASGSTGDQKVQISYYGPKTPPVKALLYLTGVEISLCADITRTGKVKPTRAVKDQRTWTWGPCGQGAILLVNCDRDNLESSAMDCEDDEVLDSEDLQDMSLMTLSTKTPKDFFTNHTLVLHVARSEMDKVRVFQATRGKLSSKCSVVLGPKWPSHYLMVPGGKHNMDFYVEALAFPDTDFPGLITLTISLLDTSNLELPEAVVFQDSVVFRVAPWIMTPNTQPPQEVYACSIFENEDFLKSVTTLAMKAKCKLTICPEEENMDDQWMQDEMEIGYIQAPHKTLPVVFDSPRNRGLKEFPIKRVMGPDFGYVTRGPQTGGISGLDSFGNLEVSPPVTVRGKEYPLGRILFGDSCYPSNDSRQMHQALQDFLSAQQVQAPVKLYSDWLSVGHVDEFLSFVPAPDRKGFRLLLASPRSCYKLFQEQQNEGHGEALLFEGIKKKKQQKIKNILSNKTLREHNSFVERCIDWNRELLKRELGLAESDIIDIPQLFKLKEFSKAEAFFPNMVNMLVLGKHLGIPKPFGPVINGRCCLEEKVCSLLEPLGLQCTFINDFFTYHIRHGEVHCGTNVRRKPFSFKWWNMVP

Row | Binder | log2 enrichment score
1 | YRDHHYRWPKYCG [PADI4_3_H8W H8W] | -3.81
2 | YRPHHYRHPKYCG [PADI4_3_D3P D3P] | -2.96
3 | YRDHHYRHHKYCG [PADI4_3_P9H P9H] | -2.06
4 | YRDHHYRHPKVCG [PADI4_3_Y11V Y11V] | -4.2
5 | YRYHHYRHPKYCG [PADI4_3_D3Y D3Y] | -3.73
6 | YRDHHYRHPKYCG [PADI4_3_Y6Y Y6Y] | 0
7 | YRDHHFRHPKYCG [PADI4_3_Y6F Y6F] | -0.749
8 | YRDWHYRHPKYCG [PADI4_3_H4W H4W] | -3.44
9 | YRDHHYRHPKYCG [PADI4_3_H5H H5H] | 0
10 | YRDHHYRHWKYCG [PADI4_3_P9W P9W] | -2
11 | YRDHHYRPPKYCG [PADI4_3_H8P H8P] | -4.28
12 | YRWHHYRHPKYCG [PADI4_3_D3W D3W] | -3.57
13 | YRDHHYRHPWYCG [PADI4_3_K10W K10W] | -0.93
14 | YRDHHYRHPKYCG [PADI4_3_P9P P9P] | 0
15 | YRDYHYRHPKYCG [PADI4_3_H4Y H4Y] | -3.97
16 | YWDHHYRHPKYCG [PADI4_3_R2W R2W] | -2.67
17 | YRDHHYRHPFYCG [PADI4_3_K10F K10F] | -0.468
18 | YRDHHYWHPKYCG [PADI4_3_R7W R7W] | 1.07
19 | YRDHHWRHPKYCG [PADI4_3_Y6W Y6W] | -2.2
20 | YRDHHPRHPKYCG [PADI4_3_Y6P Y6P] | -2.49

Row | Binder | log2 enrichment score
21 | YHDHHYRHPKYCG [PADI4_3_R2H R2H] | -2.21
22 | YRDHHYRHPKWCG [PADI4_3_Y11W Y11W] | -2.51
23 | YRDHHYRHPKFCG [PADI4_3_Y11F Y11F] | -2.66
24 | YRDHHYRHPPYCG [PADI4_3_K10P K10P] | -3.67
25 | YRDHHYRHPKYCG [PADI4_3_H8H H8H] | 0
26 | YRDHFYRHPKYCG [PADI4_3_H5F H5F] | -4.31
27 | YRDHHYPHPKYCG [PADI4_3_R7P R7P] | -4.46
28 | YFDHHYRHPKYCG [PADI4_3_R2F R2F] | -2.57
29 | YRDHHYRFPKYCG [PADI4_3_H8F H8F] | -3.69
30 | YPDHHYRHPKYCG [PADI4_3_R2P R2P] | -2.67
31 | YRDHHYRHPHYCG [PADI4_3_K10H K10H] | -1
32 | YRDHHYYHPKYCG [PADI4_3_R7Y R7Y] | -0.78
33 | YRDHHVRHPKYCG [PADI4_3_Y6V Y6V] | -2.3
34 | YRDHHYRHPKHCG [PADI4_3_Y11H Y11H] | -2.81
35 | YRVHHYRHPKYCG [PADI4_3_D3V D3V] | -3.7
36 | YRDHHYVHPKYCG [PADI4_3_R7V R7V] | -1.6
37 | YRDHHYHHPKYCG [PADI4_3_R7H R7H] | -1.29
38 | YRDHVYRHPKYCG [PADI4_3_H5V H5V] | -3
39 | YVDHHYRHPKYCG [PADI4_3_R2V R2V] | -1.2
40 | YRDHHYRHPYYCG [PADI4_3_K10Y K10Y] | -0.51

Row | Binder | log2 enrichment score
41 | YRDHHYRHYKYCG [PADI4_3_P9Y P9Y] | -2
42 | YRDVHYRHPKYCG [PADI4_3_H4V H4V] | -2.6
43 | YRDHWYRHPKYCG [PADI4_3_H5W H5W] | -4.12
44 | YRDFHYRHPKYCG [PADI4_3_H4F H4F] | -3.79
45 | YRDPHYRHPKYCG [PADI4_3_H4P H4P] | -2.66
46 | YRDHYYRHPKYCG [PADI4_3_H5Y H5Y] | -4.14
47 | YRDHHYRYPKYCG [PADI4_3_H8Y H8Y] | -3.56
48 | YRDHHHRHPKYCG [PADI4_3_Y6H Y6H] | 0.321
49 | YRDLHYRHPKYCG [PADI4_3_H4L H4L] | -1.52
50 | YRDHHYRVPKYCG [PADI4_3_H8V H8V] | -3.3
51 | YRDHHYFHPKYCG [PADI4_3_R7F R7F] | -0.962
52 | YRDHHYRHPVYCG [PADI4_3_K10V K10V] | 2.58
53 | YRFHHYRHPKYCG [PADI4_3_D3F D3F] | -4.36
54 | YRDHHYRHPKPCG [PADI4_3_Y11P Y11P] | -4.34
55 | YRDHPYRHPKYCG [PADI4_3_H5P H5P] | -3.95
56 | YRDHHYRHFKYCG [PADI4_3_P9F P9F] | -2.05
57 | YRDHHYRHPKYCG [PADI4_3_Y11Y Y11Y] | 0
58 | YRDHHYRHVKYCG [PADI4_3_P9V P9V] | -1.8
59 | YYDHHYRHPKYCG [PADI4_3_R2Y R2Y] | -2.62
